# In PubChem BioAssay (EPA / NIEHS):
# The source made the active and inactive calls. How the source made its calls: active means hit-call score of the fitted dose curve at least 0.9, where 1 is the maximum; inactive means score below 0.9.
# Molecular target: Hypoxia-inducible factor 1-alpha (Homo sapiens) (UniProt Q16665)
# Test: ATG_HIF1a_CIS: Attagene CIS-FACTORIAL HepG2 Assay for human Hypoxia Inducible Factor 1 (HIF1A) (AID 2282951)
# Conditions: HepG2 Attagene cis-factorial HIF1a reporter transcription; actives raise or lower the signal
# Description: ATG_CIS is a cell-based, multiplexed-readout assay that uses HepG2, a human liver cell line, with measurements taken at 24 hours after chemical dosing in a 24-well plate.ATG_HIF1a_CIS is one of 52 assay component(s) measured or calculated from the ATG_CIS assay. It is designed to make measurements of mRNA induction, a form of inducible reporter, as detected with fluorescence intensity signals by Reverse transcription polymerase chain reaction (RT-PCR) and Capillary electrophoresis technology.Data from the assay component ATG_HIF1a_CIS was analyzed into 1 assay endpoint. This assay endpoint, ATG_HIF1a_CIS, was analyzed with bidirectional fitting relative to DMSO as the negative control and baseline of activity. Using a type of inducible reporter, measures of mRNA for gain or loss-of-signal activity can be used to understand the reporter gene at the transcription factor-level as they relate to the gene HIF1A. Furthermore, this assay endpoint can be referred to as a primary readout, because this assay has produced multiple assay endpoints where this one serves a reporter gene function. To generalize the intended target to other relatable targets, this assay endpoint is annotated to the dna binding intended target family, where the subfamily is basic helix-loop-helix protein.
# Human liver HepG2 cells are transiently transfected with multiple reporter transcription units (MRTUs) in 6-well plates using FuGene 6 reagent (Roche; 3 ml FuGene/1 mg DNA). The MRTU constructs are regulated by a cis-regulating element (promoter). […] A major difference between the CIS and TRANS system is that in CIS activities of endogenous TFs are measured, whereas the TRANS assay evaluates changes in activities of exogenous, chimeric NR-Gal4 proteins. […] At the end of 24 hour incubation, total RNA was isolated using TriZol reagent (Invitrogen). The isolated RNA is then reverse-transcribed using oligo(dT) primer and Mo-MLV reverse transcriptase (Invitrogen) with DNAse I (Ambion) treatment for 30 min. The one-tenth of the produced cDNA was amplified by PCR using Taq DNA polymerase (Invitrogen) and two reporter sequence-specific primers. The PCR products were fluorescently labeled by primer extension with 6-arboxyfluorescein (6-FAM) 5'-labeled reporter sequence-specific primer (2 min at 95 C, 20 s at 68 C and 10 min at 72 C) and these products were digested with 5U of HpaI (New England Biolabs) for 2h at 37 C. The fragments were purified using Qiaquick PCR columns (Qiagen), analyzed on an ABI 3130xL genetic analyzer (Applied Biosystems) with peak positions identified by using a set of X-rhodamine (ROX)-labeled MapMarker1000 molecular weight standards (BioVentures). The raw capillary electrophoresis data was processed using Attagraph software (Attagene).
# Hypoxia-inducible factor 1-alpha (Homo sapiens), sequence (Q16665 whole entry, looked up): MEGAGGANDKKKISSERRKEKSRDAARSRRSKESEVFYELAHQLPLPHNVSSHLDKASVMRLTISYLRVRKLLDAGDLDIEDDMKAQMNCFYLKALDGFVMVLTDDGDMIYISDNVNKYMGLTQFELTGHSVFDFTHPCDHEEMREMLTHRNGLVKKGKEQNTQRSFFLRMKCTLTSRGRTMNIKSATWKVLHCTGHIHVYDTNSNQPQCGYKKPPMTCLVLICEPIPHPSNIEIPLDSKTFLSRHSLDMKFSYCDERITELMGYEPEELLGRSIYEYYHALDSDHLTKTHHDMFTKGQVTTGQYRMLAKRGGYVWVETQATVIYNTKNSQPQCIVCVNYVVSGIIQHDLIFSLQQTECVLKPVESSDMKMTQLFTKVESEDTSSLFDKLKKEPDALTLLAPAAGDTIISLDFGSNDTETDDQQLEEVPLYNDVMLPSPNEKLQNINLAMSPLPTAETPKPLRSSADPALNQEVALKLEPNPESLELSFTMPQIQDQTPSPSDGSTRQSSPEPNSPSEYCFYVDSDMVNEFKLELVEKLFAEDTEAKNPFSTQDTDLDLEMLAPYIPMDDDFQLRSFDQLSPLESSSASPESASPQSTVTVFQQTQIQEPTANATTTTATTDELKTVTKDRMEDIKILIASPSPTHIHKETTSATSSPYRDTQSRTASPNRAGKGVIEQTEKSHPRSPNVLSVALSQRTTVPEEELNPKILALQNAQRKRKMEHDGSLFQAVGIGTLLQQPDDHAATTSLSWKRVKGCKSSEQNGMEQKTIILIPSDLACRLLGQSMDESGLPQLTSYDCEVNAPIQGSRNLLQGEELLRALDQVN
SMILES,outcome,AC50
N#Cc1ccccc1,inactive,
CCC(C)CCCC(C)(C)O (stereo not given),inactive,
CC(C)(CO)[N+](=O)[O-],inactive,
c1ccc2c(c1)c1cccc3ccc4cccc2c4c31,inactive,
CCCCNC(=O)NS(=O)(=O)c1ccc(N)cc1,inactive,
CCC(=O)OCCC(C)CCC=C(C)C (stereo not given),inactive,
CC(C)(C)c1n[nH]c(=S)n(N)c1=O,inactive,
OCCOc1cccc(OCCO)c1,inactive,
C=CC(=O)OCC(O)COc1ccccc1 (stereo not given),inactive,
COCCOCCOCCOCCOCCO,inactive,
O=Cc1ccc(Cl)c([N+](=O)[O-])c1,,139 µM (active)
CCCCCCCCCCCCCC(=O)O,inactive,
C=CC(C)(C)O,inactive,
O=C(O)c1cn(-c2ccc(F)cc2)c2cc(N3CCNCC3)c(F)cc2c1=O,inactive,
CCCC(=O)OCCC(C)CCC=C(C)C (stereo not given),inactive,
O=C1CCCCCCCCCCOCCCCO1,,179 µM (active)
CCCCN,inactive,
CC(C)(C)C(=O)c1ccccc1,inactive,
CC(=O)O[C@]1(C(C)=O)CC[C@H]2[C@@H]3C[C@H](C)C4=CC(=O)CC[C@]4(C)[C@H]3CC[C@@]21C,inactive,
CO[Si](C)(OC)c1ccccc1,inactive,

SMILES,outcome,AC50
CCCCCC(=O)OCCc1ccccc1,inactive,
CCCCC/C=C/C=C/C=O,,100 µM (active)
CCc1c(C)cc(N)c(CC)c1N,inactive,
Nc1cc([N+](=O)[O-])ccc1O,inactive,
Cc1ccc(S)cc1,inactive,
C[C@H]1C[C@H]2[C@@H]3CCC4=CC(=O)C=C[C@]4(C)[C@@]3(F)[C@@H](O)C[C@]2(C)[C@@]1(O)C(=O)COP(=O)(O)O,inactive,
COc1cc(C=O)ccc1OC(=O)C(C)C,inactive,
C=C[C@@H](C)CCC=C(C)C,inactive,
C=C(C)C(=O)O,inactive,
CCC(C(=O)NC(N)=O)c1ccccc1 (stereo not given),inactive,
C=CC(=O)OCCOCCOCC,inactive,
NC(=O)Nc1ccc(Cl)cc1,inactive,
CCCCCCCCCCCCCCCC(=O)OC[C@H](O)[C@H]1OC(=O)C(O)=C1O,,131 µM (active)
O=[N+]([O-])c1ccc(Nc2ccc(Nc3ccccc3)c(S(=O)(=O)O)c2)c([N+](=O)[O-])c1,inactive,
C=CCOc1nc(OCC=C)nc(OCC=C)n1,inactive,
CC(C)[C@H]1CC[C@@H](C)CC1=O,inactive,
O=C[C@@H](O)[C@H](O)[C@H](O)CO,inactive,
CCCCCCCCCCC(CO)CCCCCCCC (stereo not given),inactive,
Cc1ccc(C(=O)O)o1,inactive,
NCCCCCCN,inactive,
